What was measured:
Assay in all cases: log2 ratio of Biotin-Ahx-Ub-VS probe labelling (fragment/DMSO); higher = less target engagement (more negative = stronger competition), active = hit call of the paper (q ≤ 0.05, log2 ratio ≤ -1)
Conditions in all cases: compound concentration: 200 uM; treatment time: 3 h
USP42 = target: T1, USP42 (UniProt Q9H9J4)
T1 sequence (whole entry): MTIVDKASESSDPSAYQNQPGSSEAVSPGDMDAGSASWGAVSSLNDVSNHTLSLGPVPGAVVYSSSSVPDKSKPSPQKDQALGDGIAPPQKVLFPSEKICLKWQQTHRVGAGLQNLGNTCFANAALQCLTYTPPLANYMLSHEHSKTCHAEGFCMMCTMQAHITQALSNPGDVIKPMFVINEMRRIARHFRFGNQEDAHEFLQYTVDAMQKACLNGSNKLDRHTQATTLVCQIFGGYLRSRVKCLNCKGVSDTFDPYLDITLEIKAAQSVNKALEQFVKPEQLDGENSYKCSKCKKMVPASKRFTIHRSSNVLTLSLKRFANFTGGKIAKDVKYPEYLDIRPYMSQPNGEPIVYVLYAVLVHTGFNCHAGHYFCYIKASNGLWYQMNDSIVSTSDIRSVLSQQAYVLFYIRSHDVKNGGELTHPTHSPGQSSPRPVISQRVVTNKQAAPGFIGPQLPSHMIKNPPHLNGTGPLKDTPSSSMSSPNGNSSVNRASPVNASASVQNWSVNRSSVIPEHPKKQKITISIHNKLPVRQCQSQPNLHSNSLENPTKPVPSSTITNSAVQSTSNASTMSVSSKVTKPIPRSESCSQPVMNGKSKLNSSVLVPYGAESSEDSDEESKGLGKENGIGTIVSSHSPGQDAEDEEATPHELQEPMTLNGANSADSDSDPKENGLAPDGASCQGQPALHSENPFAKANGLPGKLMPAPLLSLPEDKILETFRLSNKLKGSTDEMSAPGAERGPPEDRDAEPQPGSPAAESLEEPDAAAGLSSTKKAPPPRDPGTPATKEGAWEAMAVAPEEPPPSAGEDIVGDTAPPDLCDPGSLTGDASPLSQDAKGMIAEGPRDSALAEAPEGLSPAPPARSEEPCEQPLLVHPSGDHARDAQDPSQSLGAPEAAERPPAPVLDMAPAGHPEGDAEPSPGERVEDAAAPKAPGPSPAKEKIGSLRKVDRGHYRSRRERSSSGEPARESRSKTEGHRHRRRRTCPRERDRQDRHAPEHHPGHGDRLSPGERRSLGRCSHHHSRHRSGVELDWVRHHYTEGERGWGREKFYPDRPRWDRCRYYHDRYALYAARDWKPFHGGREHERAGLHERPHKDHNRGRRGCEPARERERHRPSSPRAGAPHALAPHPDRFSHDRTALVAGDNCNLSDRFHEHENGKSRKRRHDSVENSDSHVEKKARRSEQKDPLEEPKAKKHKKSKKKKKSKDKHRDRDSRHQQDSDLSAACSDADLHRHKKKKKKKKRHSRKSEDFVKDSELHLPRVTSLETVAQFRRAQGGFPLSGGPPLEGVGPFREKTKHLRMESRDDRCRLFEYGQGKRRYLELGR
Method in brief: (§1)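 HEK293T lysate (495 µg per sample, in Tris/CHAPS/IGEPAL buffer with protease inhibitors) was exposed in triplicate for 3 h to fragment at 200 µM or to vehicle, then to Biotin-Ahx-Ub-VS at 0.5 µM final for 1 h. Labelled DUBs were enriched on NeutrAvidin, digested with LysC and trypsin, and analysed by diaPASEF LC-MS/MS. Spectronaut label-free quantities were normalised to the global median, and values are average log2 ratios of fragment over vehicle from an unpaired t-test. Only proteins with ≥2 unique peptides were used.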

USP46 = USP46 (UniProt P62068)
Method in brief: as §1

USP47 = target: T2, USP47 (UniProt Q96K76)
T2 sequence (whole entry): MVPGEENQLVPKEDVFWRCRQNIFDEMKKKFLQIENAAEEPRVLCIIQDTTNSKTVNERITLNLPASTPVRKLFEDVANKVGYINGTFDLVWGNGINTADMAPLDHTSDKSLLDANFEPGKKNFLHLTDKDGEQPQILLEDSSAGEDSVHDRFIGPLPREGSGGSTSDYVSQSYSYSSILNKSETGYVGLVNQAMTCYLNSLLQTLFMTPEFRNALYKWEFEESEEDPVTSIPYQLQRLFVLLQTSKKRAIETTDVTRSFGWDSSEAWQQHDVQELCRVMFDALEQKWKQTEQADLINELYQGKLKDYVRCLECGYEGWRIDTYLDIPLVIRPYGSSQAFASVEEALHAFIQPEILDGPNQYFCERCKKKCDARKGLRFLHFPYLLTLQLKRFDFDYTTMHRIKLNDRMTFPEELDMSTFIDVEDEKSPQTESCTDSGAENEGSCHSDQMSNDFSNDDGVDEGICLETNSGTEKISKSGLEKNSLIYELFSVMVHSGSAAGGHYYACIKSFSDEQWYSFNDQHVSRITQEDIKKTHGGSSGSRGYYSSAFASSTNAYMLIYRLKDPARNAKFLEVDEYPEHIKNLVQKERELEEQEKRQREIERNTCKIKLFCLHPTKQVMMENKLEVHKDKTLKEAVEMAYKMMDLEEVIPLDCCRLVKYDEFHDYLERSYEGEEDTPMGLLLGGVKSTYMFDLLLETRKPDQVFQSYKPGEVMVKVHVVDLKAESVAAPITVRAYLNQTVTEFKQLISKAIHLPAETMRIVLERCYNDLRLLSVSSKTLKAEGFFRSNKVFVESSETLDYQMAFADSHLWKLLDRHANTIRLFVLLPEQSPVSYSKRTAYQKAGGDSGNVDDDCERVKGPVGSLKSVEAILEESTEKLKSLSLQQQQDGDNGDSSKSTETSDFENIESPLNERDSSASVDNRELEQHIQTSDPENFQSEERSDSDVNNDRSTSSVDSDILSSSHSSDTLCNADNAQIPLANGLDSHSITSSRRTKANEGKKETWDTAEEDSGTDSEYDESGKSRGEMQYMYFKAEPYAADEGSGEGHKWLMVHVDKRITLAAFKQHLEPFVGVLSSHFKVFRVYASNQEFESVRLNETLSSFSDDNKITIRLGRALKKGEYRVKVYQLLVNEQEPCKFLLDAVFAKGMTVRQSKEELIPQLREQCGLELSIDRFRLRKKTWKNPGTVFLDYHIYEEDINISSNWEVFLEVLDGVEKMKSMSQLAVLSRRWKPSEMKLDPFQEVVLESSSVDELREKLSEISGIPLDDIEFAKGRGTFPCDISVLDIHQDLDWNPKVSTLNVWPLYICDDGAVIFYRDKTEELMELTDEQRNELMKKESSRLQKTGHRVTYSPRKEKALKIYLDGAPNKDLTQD
Method in brief: as §1

USP48 = target: T3, USP48 (UniProt Q86UV5)
T3 sequence (whole entry): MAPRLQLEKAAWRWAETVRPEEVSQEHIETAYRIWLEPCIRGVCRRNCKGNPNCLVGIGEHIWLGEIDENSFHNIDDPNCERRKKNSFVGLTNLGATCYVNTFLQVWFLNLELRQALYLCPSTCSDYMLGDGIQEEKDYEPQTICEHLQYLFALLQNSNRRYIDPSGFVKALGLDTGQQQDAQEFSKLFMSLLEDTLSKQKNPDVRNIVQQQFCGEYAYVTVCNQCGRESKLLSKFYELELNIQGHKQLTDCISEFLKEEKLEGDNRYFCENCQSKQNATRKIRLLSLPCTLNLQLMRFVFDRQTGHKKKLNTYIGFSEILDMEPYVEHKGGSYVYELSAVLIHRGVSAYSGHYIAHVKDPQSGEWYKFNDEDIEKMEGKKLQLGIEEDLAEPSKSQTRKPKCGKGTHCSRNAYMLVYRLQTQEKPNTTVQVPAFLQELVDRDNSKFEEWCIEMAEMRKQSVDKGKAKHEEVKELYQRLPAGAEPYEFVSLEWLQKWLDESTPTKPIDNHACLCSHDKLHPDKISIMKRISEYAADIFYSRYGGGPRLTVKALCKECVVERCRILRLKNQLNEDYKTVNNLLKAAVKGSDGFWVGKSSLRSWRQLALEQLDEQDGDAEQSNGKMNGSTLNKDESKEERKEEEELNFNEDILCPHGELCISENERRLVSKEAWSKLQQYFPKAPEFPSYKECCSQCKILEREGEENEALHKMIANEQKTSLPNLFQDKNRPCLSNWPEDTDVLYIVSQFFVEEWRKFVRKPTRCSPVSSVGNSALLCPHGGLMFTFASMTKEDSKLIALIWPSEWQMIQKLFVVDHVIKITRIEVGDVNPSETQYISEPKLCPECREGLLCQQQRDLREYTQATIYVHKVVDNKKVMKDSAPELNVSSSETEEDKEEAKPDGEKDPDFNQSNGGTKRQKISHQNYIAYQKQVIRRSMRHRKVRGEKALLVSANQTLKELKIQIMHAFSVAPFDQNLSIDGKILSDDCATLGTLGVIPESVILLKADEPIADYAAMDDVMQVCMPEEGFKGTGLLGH
Method in brief: as §1

USP5 = target: T4, USP5 (UniProt P45974)
T4 sequence (whole entry): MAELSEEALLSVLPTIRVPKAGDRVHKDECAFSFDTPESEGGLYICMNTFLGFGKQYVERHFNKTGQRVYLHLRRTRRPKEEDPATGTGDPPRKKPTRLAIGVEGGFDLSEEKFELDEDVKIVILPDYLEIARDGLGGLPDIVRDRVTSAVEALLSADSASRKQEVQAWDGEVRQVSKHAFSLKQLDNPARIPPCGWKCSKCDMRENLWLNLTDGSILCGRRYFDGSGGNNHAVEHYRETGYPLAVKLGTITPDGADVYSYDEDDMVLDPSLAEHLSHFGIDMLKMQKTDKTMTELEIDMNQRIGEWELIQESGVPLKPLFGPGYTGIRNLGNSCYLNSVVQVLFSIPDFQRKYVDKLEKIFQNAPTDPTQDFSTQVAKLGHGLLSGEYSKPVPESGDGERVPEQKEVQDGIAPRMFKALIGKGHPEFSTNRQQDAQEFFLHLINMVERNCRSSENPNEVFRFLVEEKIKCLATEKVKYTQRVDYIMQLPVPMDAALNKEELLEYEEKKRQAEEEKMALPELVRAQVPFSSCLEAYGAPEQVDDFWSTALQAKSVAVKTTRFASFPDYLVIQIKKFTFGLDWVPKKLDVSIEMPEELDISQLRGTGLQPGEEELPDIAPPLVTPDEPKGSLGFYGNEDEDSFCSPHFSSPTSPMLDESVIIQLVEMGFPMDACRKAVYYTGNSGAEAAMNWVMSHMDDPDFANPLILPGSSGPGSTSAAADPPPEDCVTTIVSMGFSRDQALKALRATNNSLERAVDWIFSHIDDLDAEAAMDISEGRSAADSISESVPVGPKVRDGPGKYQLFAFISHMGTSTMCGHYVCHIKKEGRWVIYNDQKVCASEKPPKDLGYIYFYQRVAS
Method in brief: as §1

USP54 = USP54 (UniProt Q70EL1)
Method in brief: as §1

USP7 = USP7 (UniProt Q93009)
Method in brief: as §1

USP8 = target: T5, USP8 (UniProt P40818)
T5 sequence (whole entry): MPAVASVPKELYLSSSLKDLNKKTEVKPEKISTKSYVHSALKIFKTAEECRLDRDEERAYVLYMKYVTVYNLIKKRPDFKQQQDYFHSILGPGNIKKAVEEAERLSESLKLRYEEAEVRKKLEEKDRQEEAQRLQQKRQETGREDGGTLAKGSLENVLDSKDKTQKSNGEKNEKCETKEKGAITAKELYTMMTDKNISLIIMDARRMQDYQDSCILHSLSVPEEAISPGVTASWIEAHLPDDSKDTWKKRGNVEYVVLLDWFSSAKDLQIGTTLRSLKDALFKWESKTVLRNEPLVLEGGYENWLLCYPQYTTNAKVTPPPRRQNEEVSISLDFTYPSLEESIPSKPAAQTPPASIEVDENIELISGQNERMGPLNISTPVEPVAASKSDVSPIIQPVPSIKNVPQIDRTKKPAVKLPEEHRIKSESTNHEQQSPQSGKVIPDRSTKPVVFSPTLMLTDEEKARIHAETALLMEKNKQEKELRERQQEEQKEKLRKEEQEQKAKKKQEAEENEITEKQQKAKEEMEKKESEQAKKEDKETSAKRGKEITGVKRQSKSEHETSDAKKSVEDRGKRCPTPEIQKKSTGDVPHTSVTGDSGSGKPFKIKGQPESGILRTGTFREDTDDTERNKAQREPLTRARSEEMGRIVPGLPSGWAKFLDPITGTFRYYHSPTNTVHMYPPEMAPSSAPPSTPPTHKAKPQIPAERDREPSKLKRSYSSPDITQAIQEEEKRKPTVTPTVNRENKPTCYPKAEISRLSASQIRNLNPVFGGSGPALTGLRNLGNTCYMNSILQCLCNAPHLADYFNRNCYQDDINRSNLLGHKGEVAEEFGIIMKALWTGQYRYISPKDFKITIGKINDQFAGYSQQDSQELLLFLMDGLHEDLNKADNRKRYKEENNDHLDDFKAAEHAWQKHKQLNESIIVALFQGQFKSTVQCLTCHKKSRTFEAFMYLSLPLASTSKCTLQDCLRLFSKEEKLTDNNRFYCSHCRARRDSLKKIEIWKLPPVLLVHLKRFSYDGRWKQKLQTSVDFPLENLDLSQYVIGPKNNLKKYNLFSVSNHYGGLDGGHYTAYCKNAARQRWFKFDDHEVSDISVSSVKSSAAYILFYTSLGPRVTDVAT
Method in brief: as §1

Measured: log2 ratio of Biotin-Ahx-Ub-VS probe labelling

Sequence of USP54 (Q70EL1 whole entry): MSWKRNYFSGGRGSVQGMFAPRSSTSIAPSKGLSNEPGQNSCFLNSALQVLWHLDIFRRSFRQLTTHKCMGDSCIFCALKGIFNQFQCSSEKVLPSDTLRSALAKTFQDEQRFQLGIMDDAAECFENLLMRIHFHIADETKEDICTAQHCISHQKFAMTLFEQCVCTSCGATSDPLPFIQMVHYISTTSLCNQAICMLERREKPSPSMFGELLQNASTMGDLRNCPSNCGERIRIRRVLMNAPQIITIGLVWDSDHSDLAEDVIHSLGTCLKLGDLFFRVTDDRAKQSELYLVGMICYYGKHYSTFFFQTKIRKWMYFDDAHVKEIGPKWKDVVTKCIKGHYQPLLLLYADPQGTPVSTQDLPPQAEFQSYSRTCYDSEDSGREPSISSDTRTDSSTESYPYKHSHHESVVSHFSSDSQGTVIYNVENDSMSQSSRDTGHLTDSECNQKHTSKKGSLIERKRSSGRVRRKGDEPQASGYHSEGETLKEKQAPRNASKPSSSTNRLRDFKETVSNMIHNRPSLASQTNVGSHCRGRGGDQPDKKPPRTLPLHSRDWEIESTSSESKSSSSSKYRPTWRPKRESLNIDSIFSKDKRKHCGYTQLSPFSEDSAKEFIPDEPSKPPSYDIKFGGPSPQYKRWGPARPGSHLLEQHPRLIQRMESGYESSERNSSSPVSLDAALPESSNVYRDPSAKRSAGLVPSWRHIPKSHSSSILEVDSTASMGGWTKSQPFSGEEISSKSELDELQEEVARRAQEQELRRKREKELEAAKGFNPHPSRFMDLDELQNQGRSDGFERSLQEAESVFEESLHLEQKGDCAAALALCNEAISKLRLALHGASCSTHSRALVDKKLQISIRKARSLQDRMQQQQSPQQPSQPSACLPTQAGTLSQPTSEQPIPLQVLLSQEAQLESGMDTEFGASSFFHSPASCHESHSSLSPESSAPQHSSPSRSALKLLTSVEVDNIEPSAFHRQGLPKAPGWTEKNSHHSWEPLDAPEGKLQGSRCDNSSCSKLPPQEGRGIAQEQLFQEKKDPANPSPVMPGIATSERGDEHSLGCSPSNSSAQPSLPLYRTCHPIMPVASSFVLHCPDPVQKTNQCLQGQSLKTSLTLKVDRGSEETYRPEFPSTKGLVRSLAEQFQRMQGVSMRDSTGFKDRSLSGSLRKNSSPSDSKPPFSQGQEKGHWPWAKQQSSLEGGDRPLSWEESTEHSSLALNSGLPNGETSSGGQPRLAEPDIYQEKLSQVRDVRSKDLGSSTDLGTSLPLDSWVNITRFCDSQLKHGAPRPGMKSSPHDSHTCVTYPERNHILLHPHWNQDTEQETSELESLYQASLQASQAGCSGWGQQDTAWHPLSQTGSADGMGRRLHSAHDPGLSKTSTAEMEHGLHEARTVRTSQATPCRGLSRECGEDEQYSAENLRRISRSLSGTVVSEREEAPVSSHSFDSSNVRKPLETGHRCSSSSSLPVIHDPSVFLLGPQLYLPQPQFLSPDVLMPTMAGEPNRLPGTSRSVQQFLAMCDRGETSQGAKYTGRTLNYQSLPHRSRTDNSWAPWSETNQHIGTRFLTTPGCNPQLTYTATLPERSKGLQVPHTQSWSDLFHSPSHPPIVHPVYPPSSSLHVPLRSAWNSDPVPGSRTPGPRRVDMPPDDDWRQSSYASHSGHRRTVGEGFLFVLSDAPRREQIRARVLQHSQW
Sequence of USP7 (Q93009 whole entry, looked up): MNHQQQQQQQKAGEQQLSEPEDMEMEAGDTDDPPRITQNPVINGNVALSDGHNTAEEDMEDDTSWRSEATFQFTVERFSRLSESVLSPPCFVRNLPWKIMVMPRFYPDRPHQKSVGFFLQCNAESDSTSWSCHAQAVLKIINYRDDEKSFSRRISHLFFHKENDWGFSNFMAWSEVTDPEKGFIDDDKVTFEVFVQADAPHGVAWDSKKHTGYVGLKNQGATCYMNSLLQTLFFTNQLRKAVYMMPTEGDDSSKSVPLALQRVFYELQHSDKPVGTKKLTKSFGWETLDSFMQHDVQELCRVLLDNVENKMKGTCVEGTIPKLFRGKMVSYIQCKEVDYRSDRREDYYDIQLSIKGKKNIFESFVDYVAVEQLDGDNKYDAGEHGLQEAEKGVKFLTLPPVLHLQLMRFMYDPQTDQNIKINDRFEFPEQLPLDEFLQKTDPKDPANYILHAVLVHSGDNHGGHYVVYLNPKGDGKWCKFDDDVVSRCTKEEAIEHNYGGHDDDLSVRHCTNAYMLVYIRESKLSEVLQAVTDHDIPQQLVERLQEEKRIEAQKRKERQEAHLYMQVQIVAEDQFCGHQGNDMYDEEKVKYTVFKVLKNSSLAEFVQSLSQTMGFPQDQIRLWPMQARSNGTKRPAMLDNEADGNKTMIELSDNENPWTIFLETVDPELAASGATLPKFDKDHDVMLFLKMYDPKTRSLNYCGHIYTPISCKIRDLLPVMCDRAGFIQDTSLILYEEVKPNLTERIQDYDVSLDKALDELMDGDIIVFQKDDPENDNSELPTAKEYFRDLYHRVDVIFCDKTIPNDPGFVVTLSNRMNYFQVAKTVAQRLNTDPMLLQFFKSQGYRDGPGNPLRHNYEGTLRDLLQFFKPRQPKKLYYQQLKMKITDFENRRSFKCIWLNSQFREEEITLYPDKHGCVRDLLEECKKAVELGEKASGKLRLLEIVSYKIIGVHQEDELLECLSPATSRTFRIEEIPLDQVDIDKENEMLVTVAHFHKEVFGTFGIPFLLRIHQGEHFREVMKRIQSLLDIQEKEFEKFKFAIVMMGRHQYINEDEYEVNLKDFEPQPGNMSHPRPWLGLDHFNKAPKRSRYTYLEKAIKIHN
Sequence of USP46 (P62068 whole entry): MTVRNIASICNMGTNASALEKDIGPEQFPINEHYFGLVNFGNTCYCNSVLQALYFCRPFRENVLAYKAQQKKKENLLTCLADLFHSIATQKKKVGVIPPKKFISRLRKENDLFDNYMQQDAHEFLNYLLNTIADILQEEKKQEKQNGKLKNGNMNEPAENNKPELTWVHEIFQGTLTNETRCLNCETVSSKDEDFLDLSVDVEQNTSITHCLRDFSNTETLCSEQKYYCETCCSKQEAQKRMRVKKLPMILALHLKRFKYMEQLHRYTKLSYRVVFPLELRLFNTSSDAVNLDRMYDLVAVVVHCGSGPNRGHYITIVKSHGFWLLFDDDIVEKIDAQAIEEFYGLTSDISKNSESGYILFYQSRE

CCC(NC(=O)CCl)c1ccc(Cl)cc1 (stereo not drawn)
inactive: USP42 0.358 | USP46 -0.00255 | USP47 -0.558 | USP48 -0.293 | USP5 0.0661 | USP54 0.671 | USP7 -0.195 | USP8 -0.0586
